# Source: PubChem BioAssay AID492956 (The Scripps Research Institute Molecular Screening Center, 2010)
# Values joined by “and” are separate entries in the source; they are usually repeats but may differ in a detail not shown here. Equal entries are not always repeated. Among all 340,000 compounds or so, about 3,300 (0.97%) were called active.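 Rule for the calls: active = inhibition above the mean over all tested compounds plus 3 SD (cut at about 30% in these data); inactive = the rest.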 The entries come from a sample that favours actives as a whole.
# Molecular target: Platelet-activating factor acetylhydrolase 2, cytoplasmic (Homo sapiens) (UniProt Q99487)
# Experiment: PAFAH2 enzyme inhibitors, primary screen, biochemical, fluorescence polarization, human (AID 492956);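 note: inhibitors block probe labeling of enzyme so polarization drops; 0% = enzyme with DMSO and 100% = wells lacking PAFAH2 protein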
# Settings: recombinant PAFAH2, FP-rhodamine activity probe, at 3.39 µM, stronger effect = higher value
row,Compound,inhibition
1,CNC(=O)c1sc(NCc2ccccc2OC)nc1C,-0.38% (inactive)
2,CC(C)CNC(=O)COC(=O)c1ccccc1OCC(=O)Nc1ccc(Br)cc1,-2.18% (inactive)
3,Cc1cc(=O)oc2c3c(cc(OCC(=O)N[C@H](C(=O)O)c4ccccc4)c12)OC(C)(C)CC3,18.3% (inactive)
4,COC(=O)c1ccc(S(=O)(=O)N2CCc3ccccc3C2)cc1,-2.2% (inactive)
5,O=C1COc2ccc(C(=O)COC(=O)CCOc3ccccc3)cc2N1,0.36% (inactive)
6,COc1ccccc1CSc1ncc(-c2ccc([N+](=O)[O-])cc2)[nH]1,12% (inactive)
7,COc1ccc(S(=O)(=O)N2CCOCC2)cc1NC(=O)CC1CC2CCC1C2 (stereo unspecified),70.4% (active)
8,Cc1ccc(Cl)cc1NC(=O)COC(=O)CC(C)(C)C,6.71% (inactive)
9,CC1=C(C(=O)OC2CCCCC2)C(c2ccccc2F)NC(=O)N1 (stereo unspecified),-4.88% (inactive)
10,COc1cc(CCC(=O)OCC(=O)Nc2cccc(S(N)(=O)=O)c2)cc(OC)c1OC,8.16% (inactive)
11,Cc1ccc(C)c(N2CCN(C(=O)CCc3nc4ccccc4[nH]3)CC2)c1,2.85% (inactive)
12,Cc1ccc(-n2ncc3c2CC(C)(C)CC3NC(=O)Cc2c(C)noc2C)cc1 (stereo unspecified),-3.4% (inactive)
13,CC(C)[C@H](NC(=O)N1CCn2c1nc1ccccc12)C(=O)NCc1ccc2c(c1)OCO2,-3.27% (inactive)
14,CCCCN(C)c1ccc([N+](=O)[O-])cc1,-0.55% (inactive)
15,C/C=C/C=C/C(=O)OCC(=O)Nc1ccc(Cl)cc1,86.5% (active)
16,COCCN(CCOC)c1nc(N)c2c(N)nc3c(c2c1C#N)CC(=O)N3Cc1ccc(Cl)cc1,5.58% (inactive)
17,O=C(O)CCSc1nnc(-c2ccccc2)n1-c1ccccc1,-1.18% (inactive)
18,COc1ccc(OC)c(-c2csc(-c3cccs3)n2)c1,5.06% (inactive)
19,O=C(/C=C/c1cccs1)c1cc(Cl)ccc1OC(=O)N1CCOCC1,72.8% (active)
20,CCc1ccc2nc(Nc3ncc(C(C)=O)c(C)n3)nc(C)c2c1,7.02% (inactive)
21,CCOc1ccc(OCC)c(NC(=O)C(NS(=O)(=O)c2ccc3c(c2)oc(=O)n3C)C(C)C)c1 (stereo unspecified),-6.23% (inactive)
22,NC(=O)c1ccc(NC(=O)COC(=O)c2ccc([N+](=O)[O-])cc2)cc1,0.64% (inactive)
23,CN(C)C(CNC(=O)CCCOc1ccccc1)c1ccco1 (stereo unspecified),1.39% (inactive)
24,Cc1ccc(NS(=O)(=O)c2cn(C)c(=O)n(C)c2=O)c(C)c1,1.4% (inactive)

row,Compound,inhibition
1,O=C(CSCc1c(Cl)cccc1Cl)NN1C(=O)c2ccccc2C1=O,11.8% (inactive)
2,Cc1ccc2c(c1)N(C(=O)CCC(=O)N1CCc3ccccc3C1)CCO2,1.77% (inactive)
3,CSCCC(NC(=O)c1ccco1)C(=O)OCC(=O)Nc1ncc(Cl)c(C)c1Cl (stereo unspecified),0.63% (inactive)
4,CCN(CC)CCCNC(=O)c1ccc2c(=O)n(Cc3ccc4c(c3)OCO4)c(=S)[nH]c2c1,4.33% (inactive)
5,Cc1ccc(S(=O)(=O)NCC(=O)N2CCOCCOCCOCCOCC2)cc1,-0.46% (inactive)
6,COc1cc(C)c(C)cc1S(=O)(=O)N1CCCc2ccccc21,-5.07% (inactive)
7,Cc1csc(NC(=O)CSc2ccc(-c3ccc(F)cc3)nn2)n1,1.11% (inactive)
8,COc1ccc(SCc2noc(C(=O)NCC3CCCO3)c2C(=O)O)cc1 (stereo unspecified),0.7% (inactive)
9,COCCNC(=O)Nc1ccc2nc(-c3ccco3)c(-c3ccco3)nc2c1,35.8% (active)
10,Cc1oc2cc(Br)c(O)c(Br)c2c1C(=O)c1ccccc1,59.6% (active)
11,Cc1cccc(/C=N/NC(=O)CNc2cccc3ccccc23)n1,47.5% (active)
12,C[C@H]1CCC(=O)N([C@H](CSc2ccccc2)Cc2ccccc2)CC1,4.65% (inactive)
13,CCOc1ccc(NC(=O)c2ccc(NC(=O)COC(=O)c3ccc(NC(=O)CC#N)cc3)cc2)cc1,-53.2% (inactive)
14,CC1=NNC(=O)C1Cc1c(Cl)cccc1Cl (stereo unspecified),5.21% (inactive)
15,C=CCN(CC=C)C(=O)COC(=O)c1n[nH]c2ccccc12,3.36% (inactive)
16,CCC(C)NC(=O)C1c2ccccc2Oc2ccccc21 (stereo unspecified),-4.35% (inactive)
17,NS(=O)(=O)c1ccc(NC(=O)COC(=O)c2c3c(nc4ccccc24)/C(=C\c2ccc4c(c2)OCO4)CCC3)cc1,-39.4% (inactive)
18,CCOc1ccc(NC(=O)COc2ccc(C(=O)NC3CCCc4ccccc43)cc2OC)cc1 (stereo unspecified),-2.16% (inactive)
19,CC(C)(C)c1ccc(Cn2nnc3c(=O)[nH]c(C4CCCN(C(=O)c5ccco5)C4)nc32)cc1 (stereo unspecified),-1.16% (inactive)
20,COc1ccc(S(=O)(=O)N2CCOCC2)cc1NC(=O)Cc1coc2cc(C)ccc12,39.9% (active)
21,CCC(C)c1ccc(NC(=S)N2CCCC2)cc1 (stereo unspecified),-2.78% (inactive)
22,COC(=O)Nc1nc2ccc(Sc3ccccc3)cc2[nH]1,-5.35% (inactive)
23,CCOc1ccc(NC(=O)C2CCN(C(=O)N3CCOc4ccccc43)CC2)cc1,-3.71% (inactive)
24,COc1ccccc1OCCCC(=O)Nc1ccc2c(c1)OCCO2,-0.62% (inactive)

row,Compound,inhibition
1,Cc1ccc(-c2nn(-c3ccc(F)cc3)cc2C(=O)NCC(c2cccs2)N2CCOCC2)cc1 (stereo unspecified),3.21% (inactive)
2,Cc1c2cnn(CC(=O)NCCCN3CC(C)CC(C)C3)c(=O)c2c(C)n1Cc1ccc(Cl)cc1 (stereo unspecified),5.22% (inactive)
3,C=CCn1c(=S)[nH]c2scc(-c3ccco3)c2c1=O,38.7% (active)
4,O=C(Oc1cccc(C(=S)N2CCOCC2)c1)c1cccc(Cl)c1,5.91% (inactive)
5,O=C(COC(=O)c1ccc2ncsc2c1)Nc1ccc(Cl)cc1,81.4% (active)
6,COc1ccc(NC(=O)CS(=O)(=O)c2ccccc2)cc1,-6.64% (inactive)
7,COc1cc(/C=C/C(=O)OCC(=O)NC(=O)NCc2ccccc2)ccc1OCC#N,-1.43% (inactive)
8,COc1ccc(C(C(=O)NCc2ccccc2)N(Cc2cccs2)C(=O)c2cnccn2)cc1 (stereo unspecified),2.03% (inactive)
9,Cc1cc(C(=O)OCC(=O)Nc2ccccc2Cl)c(C)o1,45.1% (active)
10,O=C(COC(=O)CC1CC2CCC1C2)NC(=O)NC1CCCC1 (stereo unspecified),1.25% (inactive)
11,CCc1cc(=O)oc2c(C)c(OCC(=O)N3CC[C@@]4(O)CCCC[C@H]4C3)ccc12,-2.6% (inactive)
12,CCN(CC)S(=O)(=O)c1ccc(N2CCN(C)CC2)c(NC(=O)Nc2ccccc2F)c1,-13.1% (inactive)
13,CCOC(=O)C1=C(CNC2CCCCC2)NC(=O)NC1c1cc(C)ccc1C (stereo unspecified),-10.1% (inactive)
14,CC(N=Cc1nc(-c2ccccc2)oc1O)c1ccccc1 (stereo unspecified),21% (inactive)
15,COc1ccccc1CNC(=O)COC(=O)c1sc(C)nc1C,36.3% (active)
16,CCN(CC)c1ccc(C(=O)OCC(=O)c2ccco2)cc1,35.1% (active)
17,CONc1nc2nonc2nc1NOC,5.98% (inactive)
18,CCn1cc(CN2CCN(CC(C)(C)C)C(CCO)C2)c2ccccc21 (stereo unspecified),1.37% (inactive)
19,O=c1c2c(nc3cc(-c4cccc(Cl)c4)[nH]n13)CCCC2,2.97% (inactive)
20,CCc1ccc(C(=O)COC(=O)c2ccco2)cc1,9.26% (inactive)
21,COc1ccc(C2(CNC(=O)Cc3ccc(OC)c(OC)c3)CCCC2)cc1,0.3% (inactive)
22,C[C@H](NC(=O)c1ccccc1Cl)C(=O)OCC(=O)N1CCN(c2ccccc2)CC1,-2.12% (inactive)
23,Cc1cccc(C)c1NC(=O)CN1C(=O)C(C)Oc2ccccc21 (stereo unspecified),4.2% (inactive)
24,COc1ccc(S(=O)(=O)N2CCOCC2)cc1NC(=O)CSc1nnc(NC2CC2)s1,3.17% (inactive)

row,Compound,inhibition
1,O=c1[nH]c(/C=C/c2cccc(Br)c2)nc2ccccc12,6.48% (inactive)
2,CN(Cc1ccccc1)C(=O)C(=O)c1cn(CC(=O)N2CCCC2)c2ccccc12,5.94% (inactive)
3,CCCNC(=O)CCc1c(C)nc2c(c(C)nn2-c2ccc(C)cc2)c1C,-8.03% (inactive)
4,CC(NC(=O)CN1CCN(Cc2ccc(Cl)cc2)C1=O)c1ccc2c(c1)OCCO2 (stereo unspecified),1.47% (inactive)
5,O=C(COC(=O)/C=C/c1ccc(OC(F)F)cc1)NC1CCCCC1,59.9% (active)
6,Cc1cc(C(=O)NNC(=O)c2ccccc2O)c(C)o1,31.3% (active)
7,O=C(NCCS(=O)(=O)N1CCN(c2ccccc2F)CC1)c1ccc(Br)o1,-0.55% (inactive)
8,CCCCCC(=O)N1CCN(S(=O)(=O)c2ccc3c(c2)OCCCO3)CC1,6.58% (inactive)
9,c1ccc(CCC2=NCCn3cccc32)cc1,-3.37% (inactive) and -2.16% (inactive)
10,C=CCOc1ccc(/C=C/C(=O)OCC(=O)NC2CCCCCC2)cc1,77% (active)
11,O=C(NC1CCCCC1)n1c(=O)oc2cc(S(=O)(=O)N3CCCCC3)ccc21,-3.36% (inactive)
12,CC1=NN(c2ccc(Cl)c(C(=O)O)c2)C(=O)/C1=C/c1ccc(-c2ccccc2[N+](=O)[O-])o1,36.5% (active)
13,Cc1cc(=O)n(C)c(=O)n1CCCNc1ccccc1,-0.72% (inactive)
14,CN(C)C(=O)c1ccc(NC(=O)COC(=O)c2cc3c(s2)CCCCC3)cc1,22.8% (inactive)
15,O=C(c1cccnc1)N(Cc1ccccc1)C(=O)c1cccnc1,3.92% (inactive)
16,CCOc1ccccc1NC(=O)CCc1nnc2ccc(NCc3ccco3)nn12,3.78% (inactive)
17,Cc1cc(C(=O)OCC(=O)c2c(N)n(C)c(=O)n(C)c2=O)c(C)o1,10.2% (inactive)
18,O=C(c1ccc(F)cc1)N1CCCC(C(=O)N2CCCCC2)C1 (stereo unspecified),-1.35% (inactive)
19,O=C(OCC(=O)N1CCN(c2ccccc2)CC1)c1ccc([N+](=O)[O-])s1,35.3% (active)
20,CCOC(=O)C1C(=O)C=C(c2ccc(OC)cc2)CC1c1ccco1 (stereo unspecified),6.12% (inactive)
21,CC(=O)N(C1=C(Cl)C(=O)c2ccccc2C1=O)c1ccc(C(=O)O)cc1,10.5% (inactive)
22,Cc1cc(OCCCC(=O)Nc2cc(S(=O)(=O)N3CCOCC3)ccc2N2CCOCC2)ccc1Cl,8.81% (inactive)
23,COc1ccccc1C(=O)NC(=S)NC12CC3CC(CC(C3)C1)C2,-0.29% (inactive)
24,O=S(=O)(c1ccc(NC(=S)NN=C(C2CC2)C2CC2)cc1)N1CCOCC1,8.93% (inactive)

row,Compound,inhibition
1,Cc1cccc(C(=O)OCC(=O)Nc2ccc(F)cc2)c1,84% (active)
2,Nn1c(SCC(=O)NC2CCCC2)nnc1-c1ccccc1F,3.8% (inactive)
3,O=c1ccc2cc(S(=O)(=O)N3CCN(c4ccccc4)CC3)ccc2o1,-3.62% (inactive)
4,Cc1ccc2c(c1)C1CN(C)CCC1N2C(=S)Nc1ccc(Cl)cc1Cl (stereo unspecified),8.44% (inactive)
5,O=C(CC1Sc2ccccc2NC1=O)NNc1ccc(Cl)c(Cl)c1 (stereo unspecified),6.55% (inactive)
6,FC(F)Oc1ccccc1C1CC(c2ccc(Br)s2)Nc2ncnn21 (stereo unspecified),4.45% (inactive)
7,Nc1nc(Br)c2ccccc2c1-c1ccc(F)cc1,0.32% (inactive)
8,COc1ccc(COC(=O)c2ccc(Cl)c(S(=O)(=O)N3CCOCC3)c2)cc1F,8% (inactive)
9,Cc1cc(C)cc(C(=O)OCC(=O)NCCNC(=O)COC(=O)c2cc(C)cc(C)c2)c1,3.14% (inactive)
10,O=C(COC(=O)c1ccc(O)cc1O)NNC(=O)c1cccs1,6.29% (inactive)
11,O=C(COC(=O)CNC(=O)C1CCCCC1)Nc1cccc(F)c1,-0.43% (inactive)
12,CCOC(=O)C1=C(C)c2ccccc2OC1(C)C(=O)OCC (stereo unspecified),0.57% (inactive)
13,c1ccc(CSc2nnc(-c3ccco3)c(-c3ccco3)n2)cc1,57% (active)
14,Cc1ccc(/C=C/C(=O)OCC(=O)Nc2cccnc2Cl)cc1,30.3% (active)
15,COCc1c(C(=O)OCc2c(C)noc2C)oc2ccccc12,-5.34% (inactive)
16,COc1cc(C(=O)OCC(=O)NC23CC4CC(CC(C4)C2)C3)cc(OC)c1OC,77.8% (active)
17,CCOCc1nnc(NC(=O)CCC2CCCCC2)s1,3.07% (inactive)
18,CC(=O)c1c(C)[nH]c(C(=O)OCC(=O)NCCC(C)C)c1C,30.4% (active)
19,CCC(CC)c1nnc(NC(=O)c2nn(C)c(=O)c3ccccc23)s1,0.88% (inactive)
20,O=C(COC(=O)CCOc1ccccc1)Nc1cc(S(=O)(=O)N2CCCCC2)ccc1Cl,-0.76% (inactive)
